Experimental findings from PubChem BioAssay (EPA / NIEHS) are described below.

Several values for one entry are separate records, joined by “and”; a condition that tells them apart may be missing. Identical values can stand only once. The source holds several records for some structures; these can differ, active in one and inactive in another. Activity calls are given as the source filed them. Rule for the calls: active = hit-call score of the fitted dose curve at least 0.9, where 1 is the maximum; inactive = score below 0.9.

A short description of this experiment: ATG_BRE_CIS: Attagene CIS-FACTORIAL HepG2 Assay for human Bone Morphogenetic Protein (BMP) Response Element (BRE) (AID 2282933). Conditions: HepG2 BMP response element reporter, Attagene transcription factor profiling; actives raise or lower the signal. How it is done: ATG_CIS is a cell-based, multiplexed-readout assay that uses HepG2, a human liver cell line, with measurements taken at 24 hours after chemical dosing in a 24-well plate.ATG_BRE_CIS is one of 52 assay component(s) measured or calculated from the ATG_CIS assay. It is designed to make measurements of mRNA induction, a form of inducible reporter, as detected with fluorescence intensity signals by Reverse transcription polymerase chain reaction (RT-PCR) and Capillary electrophoresis technology.Data from the assay component ATG_BRE_CIS was analyzed into 1 assay endpoint. This assay endpoint, ATG_BRE_CIS, was analyzed with bidirectional fitting relative to DMSO as the negative control and baseline of activity. Using a type of inducible reporter, measures of mRNA for gain or loss-of-signal activity can be used to understand the reporter gene at the transcription factor-level as they relate to the gene SMAD1. Furthermore, this assay endpoint can be referred to as a primary readout, because this assay has produced multiple assay endpoints where this one serves a reporter gene function. To generalize the intended target to other relatable targets, this assay endpoint is annotated to the dna binding intended target family, where the subfamily is Smad protein.
Human liver HepG2 cells are transiently transfected with multiple reporter transcription units (MRTUs) in 6-well plates using FuGene 6 reagent (Roche; 3 ml FuGene/1 mg DNA). The MRTU constructs are regulated by a cis-regulating element (promoter). […] A major difference between the CIS and TRANS system is that in CIS activities of endogenous TFs are measured, whereas the TRANS assay evaluates changes in activities of exogenous, chimeric NR-Gal4 proteins. […] At the end of 24 hour incubation, total RNA was isolated using TriZol reagent (Invitrogen). The isolated RNA is then reverse-transcribed using oligo(dT) primer and Mo-MLV reverse transcriptase (Invitrogen) with DNAse I (Ambion) treatment for 30 min. The one-tenth of the produced cDNA was amplified by PCR using Taq DNA polymerase (Invitrogen) and two reporter sequence-specific primers. The PCR products were fluorescently labeled by primer extension with 6-arboxyfluorescein (6-FAM) 5'-labeled reporter sequence-specific primer (2 min at 95 C, 20 s at 68 C and 10 min at 72 C) and these products were digested with 5U of HpaI (New England Biolabs) for 2h at 37 C. The fragments were purified using Qiaquick PCR columns (Qiagen), analyzed on an ABI 3130xL genetic analyzer (Applied Biosystems) with peak positions identified by using a set of X-rhodamine (ROX)-labeled MapMarker1000 molecular weight standards (BioVentures). The raw capillary electrophoresis data was processed using Attagraph software (Attagene).
For `OC(c1ccc(Cl)cc1)(c1cncnc1)c1ccccc1Cl` (stereo not given), the half-maximal activity concentration (AC50) (as a rule, the concentration at which the activity in the assay is half-maximal) was 19.8 µM (active) and the call was inactive. Take `O=C(O)c1nc(Cl)ccc1Cl`: the result was inactive. On to `N#Cc1nn(-c2c(Cl)cc(C(F)(F)F)cc2Cl)c(N)c1S(=O)C(F)(F)F` (stereo not given), for which the compound was classed as inactive and the AC50 is 24.8 µM (active). Regarding `COc1ccc(C(c2ccc(OC)cc2)C(Cl)(Cl)Cl)cc1`, the result was inactive; the concentration at half-maximal activity (AC50) was 29.7 µM (active) and 15.5 µM (active). Take `CC(C)C1(C)N=C(c2nc3ccccc3cc2C(=O)O)NC1=O` (stereo not given): the compound was classed as inactive. Consider `CCCCNC(=O)OCC#CI`, for which the half-maximal activity concentration (AC50) was 25.2 µM (active) and the compound was called inactive.

For `CNC(=S)S`, the outcome was inactive and the AC50 was 65.9 µM (active). For `CCCC1COC(Cn2cncn2)(c2ccc(Cl)cc2Cl)O1` (stereo not given) the same measures were “inactive” and 29.7 µM (active). Take `CS/C(C)=N/OC(=O)N(C)SN(C)C(=O)O/N=C(\C)SC`: the compound was classed as inactive. Regarding `COC(=O)N(OC)c1ccccc1COc1ccn(-c2ccc(Cl)cc2)n1`, the AC50 was 0.743 µM (active).

Consider `Oc1ccccc1-c1ccccc1`, for which the AC50 is 71.7 µM (active) and 150 µM (active). On to `C=CC1(C)OC(=O)N(c2cc(Cl)cc(Cl)c2)C1=O` (stereo not given), for which the result was inactive. For `CN(C)C(=S)SSC(=S)N(C)C`, the compound was classed as inactive. Consider `CCOC(=O)C(Cl)Cc1cc(-n2nc(C)n(C(F)F)c2=O)c(F)cc1Cl` (stereo not given), for which the outcome was inactive.

In the case of `CCOc1cc(Oc2ccc(C(F)(F)F)cc2Cl)ccc1[N+](=O)[O-]`, the half-maximal activity concentration (AC50) is 16.6 µM (active). Turning to `CNC(=O)ON=CC(C)(C)SC`, the call was inactive.

In the case of `CO/C=C(/C(=O)OC)c1ccccc1Oc1cc(Oc2ccccc2C#N)ncn1`, the compound was classed as inactive. `CCCCNC(=O)n1c(NC(=O)OC)nc2ccccc21`: the compound was called inactive.

Take `COc1cnc(OC)n2nc(NS(=O)(=O)c3c(OCC(F)F)cccc3C(F)(F)F)nc12`: the result was inactive.

As to `C=CCC1=C(C)[C@@H](OC(=O)[C@@H]2[C@@H](C=C(C)C)C2(C)C)CC1=O`, the outcome was inactive. With `CC(C)(C)c1ccc(CSc2cnn(C(C)(C)C)c(=O)c2Cl)cc1`, the half-maximal activity concentration (AC50) was 0.103 µM (active). As to `COc1nc(C)nc(NC(=O)NS(=O)(=O)c2ccccc2Cl)n1`, the call was inactive. For `O=C(Nc1ccccc1)Nc1ccnc(Cl)c1`, the AC50 was 27.8 µM (active). For the compound `CCOP(=S)(OCC)SCn1c(=O)oc2cc(Cl)ccc21`, the AC50 is 50 µM (active). Regarding `CCCN(CCC)c1c([N+](=O)[O-])cc(S(N)(=O)=O)cc1[N+](=O)[O-]`, the outcome was inactive.

With `CC1=C(C(=O)Nc2ccccc2)SCCO1`, the outcome was inactive. On to `Cc1ccc(-c2c(Cl)nc(C#N)n2S(=O)(=O)N(C)C)cc1`, for which the concentration at half-maximal activity (AC50) was 10.3 µM (active). `N#CC(CCc1ccc(Cl)cc1)(Cn1cncn1)c1ccccc1` (stereo not given): the call was inactive. With `COP(=S)(OC)Oc1nc(Cl)c(Cl)cc1Cl`, the result was inactive. Turning to `N#Cc1cc(Br)c(O)c(Br)c1`, the AC50 is 38.9 µM (active).

For `CCc1nn(C)c(C(=O)NCc2ccc(C(C)(C)C)cc2)c1Cl`, the AC50 was 0.578 µM (active). Consider `COP(N)(=O)SC` (stereo not given), for which the compound was classed as inactive. On to `C#CCOS(=O)OC1CCCCC1Oc1ccc(C(C)(C)C)cc1` (stereo not given), for which the half-maximal activity concentration (AC50) was 1.16 µM (active). On to `CCNc1nc(Cl)nc(NCC)n1`, for which the result was inactive.
